Measurements published in PubChem BioAssay (NCI).
About 79,000 compounds went through this panel and 15% of them were active in at least one assay; those are over-represented in the sample as a whole. Unmarked numbers belong to inactive results. Active and inactive are the calls of the source. Cut-off read from the data, not from the text of the source: active = growth inhibition above about 70%; inactive = the rest.

Columns and labels:
[1] = NCI Yeast Anticancer Drug Screen. Data for the rad50 strain (AID 155);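 note: 0% = growth of vehicle-only cultures of the same strain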; details: S. cerevisiae rad50 strain growth inhibition; at 50.0 µM; active compounds read high
Method in brief: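 Vehicle-treated cultures provide the reference for the growth inhibition reported for compound-exposed, repair-deficient yeast.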

[2] = NCI Yeast Anticancer Drug Screen. Data for the mec2-1 strain (AID 157); details: S. cerevisiae mec2-1 strain, at 50.0 µM, active compounds read high
Method in brief: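 Yeast mec2-1 mutant treated with compound. Readout: growth inhibition vs vehicle controls.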

[3] = NCI Yeast Anticancer Drug Screen. Data for the sgs1 mgt1 strain (AID 161);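 note: 0% = growth of cultures given vehicle only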; details: S. cerevisiae sgs1 mgt1 strain, at 50.0 µM, active compounds read high
Method in brief: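 Test agents were incubated with a DNA-repair-mutant yeast strain. Growth was then read and compared against vehicle-treated controls.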

[4] = NCI Yeast Anticancer Drug Screen. Data for the cln2 rad14 strain (AID 165);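 note: 0% = growth equal to vehicle treated cultures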; details: S. cerevisiae cln2 rad14 strain, at 50.0 µM, active compounds read high
Method in brief: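 cln2 rad14 yeast strain; compound exposure; growth inhibition read vs vehicle controls.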

[5] = NCI Yeast Anticancer Drug Screen. Data for the bub3 strain (AID 167); details: S. cerevisiae bub3 mutant strain, at 50.0 µM, active compounds read high
Method in brief: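 Mutant yeast screening strain plus compound; vehicle-treated cultures serve as the 0% inhibition reference.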

[6] = NCI Yeast Anticancer Drug Screen. Data for the mlh1 rad18 strain (AID 175); details: S. cerevisiae mlh1 rad18 strain growth inhibition; at 50.0 µM; active compounds read high
Method in brief: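 Yeast w/ defined DNA-repair lesions; compound exposure; growth vs vehicle controls → % inhibition.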

| SMILES | growth inhibition [1] | growth inhibition [2] | growth inhibition [3] | growth inhibition [4] | growth inhibition [5] | growth inhibition [6] |
| --- | --- | --- | --- | --- | --- | --- |
| Cc1ccc(C(=O)c2c[nH]c(=O)[nH]c2=O)cc1 | 9.45% | -20.2% | -6.7% | -6.5% | -3.05% | -21.9% |
| O=C(O)CC(=O)CC(=O)c1ccccc1 | -14.8% | -18.5% | -23.4% | -30.7% | -2.1% | -7.4% |
| CCCOC(=O)CCCC1=NC2=CC=CC3=NC(C)=NC(=N1)N23 | -10.3% | -3.4% | -7.45% | -45.1% | -38.1% | -7.45% |
| O=C1CCCc2c1cc1c3c(cccc23)CC1 | -9.9% | -23.2% | 0.7% | -15.6% | 9.8% | -1.85% |
| O=C(Nc1ccc2c(c1)Cc1cccc(F)c1-2)C(F)(F)F | 4.7% | -1.45% | 2.9% | -1.5% | 36.7% | 7.3% |
| O=Nc1ccc(Cl)cc1 | -7.1% | 28.9% | -10.3% | 7.15% | 14.9% | 8.45% |
| N#CCCN(c1ccc(C=Nc2ccc(C(=O)O)cc2)cc1)S(=O)(=O)c1ccccc1 | -0.1% | -29.6% | 7.4% | 5.75% | 19.9% | -11.1% |
| C(#CCOc1ccc2c(c1)OCO2)COc1ccc2c(c1)OCO2 | 29% | 0.8% | -18.8% | -9.05% | -8.8% | 8.3% |
| CC/C(SC)=[N+](\C)[O-] | 3.9% | -6.9% | -23.1% | -5.6% | -20.4% | 4.25% |
| CC(N)c1ccc(OCCOc2ccc(C(C)(C)CC(C)(C)C)cc2)cc1 (stereo not drawn) | 98.9% (active) | 99% (active) | 42.7% | 97.7% (active) | 98.9% (active) | 99% (active) |
| OCCCOCc1ccccc1 | 39.8% | 27.4% | 30.9% | 30.3% | 17.5% | 12.2% |
| O=C1OCc2cccc3c2-c2c1cccc2C(=O)OC3 | -3% | -5.7% | -4.8% | 16.2% | -12.5% | 6.7% |
| CNC(=S)SC(=S)NC | 14.6% | 8.3% | -4.55% | -20.4% | -1.75% | 4.75% |
| CCN(CC)CCCN1CC(=O)N2CCCCN2C(=O)C1 | 28.8% | -3.6% | 13.4% | 6.15% | 3.05% | 8.9% |
| O=C1c2ccccc2CC12Cc1ccc3c(c1C2=O)CCCC3 (stereo not drawn) | -11.2% | -14.4% | -3.85% | -30.2% | -3.55% | -33.5% |
| CCOc1ccc(-c2nc(-c3oc4ccccc4c(=O)c3OC(C)=O)cs2)cc1 | -5.25% | 1% | 1.85% | -2.85% | -5.9% | 9.4% |
| CC1(C)[C@H](C(=O)O)N2C(=O)[C@@H](NC(=O)C(c3ccccc3)c3ccccc3)[C@H]2S1=O (stereo partly drawn) | -53.5% | -8.25% | -10.4% | 3.65% | -3.9% | 4.85% |
| COC1=CC(=O)c2ccccc2C1(CCC=C(C)C)C1=NC(C)(C)CO1 (stereo not drawn) | -27% | -11.6% | 7.75% | 5.65% | -8.6% | -11.6% |
| COC(=O)CCC(CCC(=O)O)([N+](=O)[O-])[N+](=O)[O-] | 2.05% | -5.65% | -6.3% | -36.4% | -12.1% | -11.8% |

| SMILES | growth inhibition [1] | growth inhibition [2] | growth inhibition [3] | growth inhibition [4] | growth inhibition [5] | growth inhibition [6] |
| --- | --- | --- | --- | --- | --- | --- |
| O=C(NCCc1ccccc1)c1c(O)c2ccccc2[nH]c1=O | 5.85% | 11.9% | 23.7% | 18.2% | 14.1% | 10% |
| O=C(Cn1c2c(c3ccccc31)CCCC2)N1CCCC1 | -11.8% | -39.9% | 0.05% | 2.75% | 7.05% | -23.7% |
| Cc1ccnn1CCc1ccc(Cl)cc1Cl | 18.1% | 15.3% | 34.1% | 11.4% | 29.5% | -4.55% |
| Cc1c(C)n2c(=O)n(-c3ccccc3)c(=O)n2c1=O | -38% | -27.1% | -5.55% | -27.2% | -7.75% | -1.85% |
| CC(Cc1ccccc1)NC(=O)C1CC2CCCCN2C1C (stereo not drawn) | 4.95% | 20.4% | 57.2% | 45.9% | 45.5% | 48.6% |
| O=C(O)c1ccc(O)c(Cl)c1 | 14.2% | 5.8% | -7.85% | -22.2% | 9.25% | 25.4% |
| O=[N+]([O-])c1cc2c(cc1Br)C1C(C3C2C2(Cl)C(Cl)=C(Cl)C3(Cl)C2(Cl)Cl)C2(Cl)C(Cl)=C(Cl)C1(Cl)C2(Cl)Cl (stereo not drawn) | 31.7% | 5.4% | 24.6% | 11.8% | 11.2% | 8.1% |
| NC(=O)c1ccccc1NC(=O)Nc1ccc(Cl)cc1 | -3.6% | 20.8% | 13.8% | -15.3% | 21.5% | 27% |
| OCCOc1ccc2ccccc2c1-c1c(OCCO)ccc2ccccc12 | 98.5% (active) | 95.7% (active) | 98.5% (active) | 97.7% (active) | 98.9% (active) | 98.6% (active) |
| O=C(Nc1ccc(Cl)cc1[N+](=O)[O-])Oc1ccc(-c2ccccc2)cc1 | 23.4% | 58.5% | 48.1% | 8.3% | 78.8% (active) | 66% |
| Brc1cc2[nH]c(-c3ccccc3)c(Br)c2c(Br)c1Br | 59% | 36.5% | 68.5% | 39.2% | 14.3% | 69% |
| O1[SiH]2[SiH]3O[SiH]3[SiH]3O[SiH]3[SiH]12 (stereo not drawn) | -16.8% | -11.7% | -8.2% | -16.6% | -4.35% | -26.6% |
| Nc1ccccc1C(=O)/C=C/c1c(O)ccc2ccccc12 | 29.6% | 9.5% | 10.2% | 15.9% | 21.1% | 34.3% |
| NC(=S)N/N=C\c1nccc2ccc(N)cc12 | 36% | -0.8% | 3.1% | -46.8% | -5.8% | 4.9% |
| Cc1cccc(C)c1NC(=O)C(=O)/C(=C(\N)c1ccccc1)c1ccccc1 | -14.3% | -9.5% | -15.2% | 29.8% | 10.2% | -9.15% |
| CC(=O)CC(=O)Nc1cccc(NC(=O)CC(C)=O)c1 | -16.4% | 8.45% | -10.6% | 3.85% | -5.8% | -20.6% |
| O=C1NC(=O)C2(N1)c1ccccc1-c1ccc(Br)cc12 (stereo not drawn) | -2.85% | -8.9% | -0.2% | -20.4% | 0.15% | -2.7% |
| Cc1ccc(-n2cnc3c(Cl)ncnc32)cc1 | -18.1% | -0.05% | -12.1% | -15.2% | -16.8% | 3.3% |
| CC1=C(c2cc(C(=O)Nc3nccs3)nc(NC#N)n2)Sc2ccccc2N1 | -9.2% | 5.4% | -8.65% | 15.2% | 4.5% | 10.3% |
